# Inconclusive results are not listed. Entries that show only a call come without a potency. Values without a mark were called inactive. Activity calls are given as the source filed them. Calls follow the shape of the dose curve; as a rule, active = well fitted curve in the direction sought with a large enough effect; inconclusive = small, poorly fitted or top-dose-only effect, or another doubt; inactive = no such curve, though single readings can be large; an effect the other way counts as inactive or inconclusive.
# Experiments:
# [1] = target: Rap guanine nucleotide exchange factor 3 (Homo sapiens) (UniProt O95398); assay: Confirmatory qHTS for antagonist of cAMP-regulated guanine nucleotide exchange factor 3 (EPAC1) (AID 1645880); conditions: EPAC1 Rap1B-BODIPY-GDP exchange, fluorescence; activity, negative = inhibition: at 115 µM (top of the series); also: nearly all actives have a fitted effect of over 55% in size; also: potency is read from the fitted curve at half-maximal effect
# In short: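 Nucleotide exchange uses 100 nM EPAC1, 250 nM RAP1B-BODIPY-GDP and 50 uM GDP, with compounds in a concentration-titration series. After 5 min at room temperature, fluorescence (480 nm ex/540 nm em) is read every 5 min for 30 min. Data are normalized to control ATA and DMSO.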
# [2] = target: Rap guanine nucleotide exchange factor 3 (Homo sapiens) (UniProt O95398); assay: Confirmatory qHTS for agonist of cAMP-regulated guanine nucleotide exchange factor 3 (EPAC1) (AID 1645881); also: nearly all actives have a fitted effect of over 75% in size; also: potency is read from the fitted curve at half-maximal effect
# [3] = target: Rap guanine nucleotide exchange factor 4 (Homo sapiens) (UniProt Q8WZA2); assay: Confirmatory qHTS for antagonist of cAMP-regulated guanine nucleotide exchange factor 4 (EPAC2) (AID 1645885); also: nearly all actives have a fitted effect of over 25% in size; also: potency is read from the fitted curve at half-maximal effect
# [4] = target: Rap guanine nucleotide exchange factor 3 (Homo sapiens) (UniProt O95398); assay: Counterscreen qHTS for antagonist of cAMP-regulated guanine nucleotide exchange factor 3 (EPAC1) (AID 1645888);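 also: fluorescence loss as bound BODIPY-GDP is released from Rap1B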
# In short: (§1)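 Rap1B–BODIPY-GDP (250 nM) with 50 uM GDP; compounds pin-transferred to 9.74 nM–152 uM final (activator) or from 7.32 nM upwards (inhibitor). Fluorescence Ex/Em 480/540 nm read at 5 and 30 min, then after adding cAMP or buffer, at room temperature.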
# [5] = target: Rap guanine nucleotide exchange factor 3 (Homo sapiens) (UniProt O95398); assay: Counterscreen qHTS for agonist of cAMP-regulated guanine nucleotide exchange factor 3 (EPAC1) (AID 1645889); also: nearly all actives have a fitted effect of over 40% in size; also: potency is read from the fitted curve at half-maximal effect
# In short: as §1
# Chain of Rap guanine nucleotide exchange factor 4 (Homo sapiens) (Q8WZA2 whole entry, looked up): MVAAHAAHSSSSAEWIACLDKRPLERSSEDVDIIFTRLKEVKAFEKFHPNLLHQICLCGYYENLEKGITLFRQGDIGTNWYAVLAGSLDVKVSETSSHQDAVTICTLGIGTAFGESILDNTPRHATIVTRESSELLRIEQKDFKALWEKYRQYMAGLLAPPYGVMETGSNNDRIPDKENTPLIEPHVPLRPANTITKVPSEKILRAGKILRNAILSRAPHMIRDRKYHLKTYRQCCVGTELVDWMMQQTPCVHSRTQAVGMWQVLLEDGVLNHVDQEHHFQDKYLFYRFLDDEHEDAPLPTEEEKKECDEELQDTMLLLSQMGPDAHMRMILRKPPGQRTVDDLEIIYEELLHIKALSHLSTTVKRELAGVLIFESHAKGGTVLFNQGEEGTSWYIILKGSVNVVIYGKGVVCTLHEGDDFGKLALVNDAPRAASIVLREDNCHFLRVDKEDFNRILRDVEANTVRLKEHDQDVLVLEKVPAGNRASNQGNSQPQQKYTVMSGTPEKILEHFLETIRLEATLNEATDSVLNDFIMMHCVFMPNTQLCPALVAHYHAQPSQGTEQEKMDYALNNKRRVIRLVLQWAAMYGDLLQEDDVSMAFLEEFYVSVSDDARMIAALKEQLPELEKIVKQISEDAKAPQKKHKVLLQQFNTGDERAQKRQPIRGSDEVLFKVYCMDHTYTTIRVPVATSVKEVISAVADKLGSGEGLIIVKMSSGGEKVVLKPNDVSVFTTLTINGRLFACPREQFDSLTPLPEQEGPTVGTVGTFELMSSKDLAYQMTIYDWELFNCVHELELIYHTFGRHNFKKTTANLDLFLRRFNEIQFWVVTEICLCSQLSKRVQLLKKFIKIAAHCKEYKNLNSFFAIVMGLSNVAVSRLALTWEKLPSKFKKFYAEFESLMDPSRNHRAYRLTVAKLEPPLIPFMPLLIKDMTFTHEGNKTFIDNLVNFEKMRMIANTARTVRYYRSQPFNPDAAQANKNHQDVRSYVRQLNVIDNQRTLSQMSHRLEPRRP
# Chain of Rap guanine nucleotide exchange factor 3 (Homo sapiens) (O95398 whole entry, looked up): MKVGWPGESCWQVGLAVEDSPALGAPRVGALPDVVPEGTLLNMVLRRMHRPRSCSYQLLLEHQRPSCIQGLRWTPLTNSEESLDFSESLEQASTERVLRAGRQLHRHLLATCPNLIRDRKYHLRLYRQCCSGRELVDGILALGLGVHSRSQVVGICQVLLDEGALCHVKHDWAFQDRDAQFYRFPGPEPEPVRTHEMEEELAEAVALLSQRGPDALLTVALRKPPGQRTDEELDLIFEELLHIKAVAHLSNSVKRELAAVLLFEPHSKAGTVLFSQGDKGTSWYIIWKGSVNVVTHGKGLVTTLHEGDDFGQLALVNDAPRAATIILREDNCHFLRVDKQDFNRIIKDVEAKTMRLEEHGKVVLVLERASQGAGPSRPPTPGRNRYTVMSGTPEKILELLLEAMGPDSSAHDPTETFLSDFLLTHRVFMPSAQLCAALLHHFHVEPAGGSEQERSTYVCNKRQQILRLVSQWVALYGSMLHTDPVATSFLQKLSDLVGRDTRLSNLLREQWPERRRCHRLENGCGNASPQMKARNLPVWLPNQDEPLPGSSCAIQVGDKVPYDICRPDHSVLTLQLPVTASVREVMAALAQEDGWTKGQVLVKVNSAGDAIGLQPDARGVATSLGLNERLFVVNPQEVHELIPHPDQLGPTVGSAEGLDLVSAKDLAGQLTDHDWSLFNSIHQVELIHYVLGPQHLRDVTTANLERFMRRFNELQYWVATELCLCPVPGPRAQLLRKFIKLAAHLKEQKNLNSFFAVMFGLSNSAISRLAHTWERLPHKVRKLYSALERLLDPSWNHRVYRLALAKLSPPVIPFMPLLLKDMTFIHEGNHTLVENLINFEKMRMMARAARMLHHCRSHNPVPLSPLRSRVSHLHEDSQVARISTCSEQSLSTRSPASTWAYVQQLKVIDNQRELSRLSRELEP
Compound,Potency [1],Potency [2],Potency [3],Potency [4],outcome [3],Potency [5]
O=C(O)CSCC(=O)N(Cc1ccccc1)c1nc(-c2ccccc2)c(-c2ccccc2)s1,67.5 µM (active),inactive,67.5 µM (active),inactive,–,–
COc1ccc(-c2nc3ccccc3n2Cc2ccccc2)cc1,inactive,inactive,inactive,inactive,–,–
COc1ccccc1CN(C)CC(=O)Nc1ccc(Cl)cc1F,inactive,inactive,inactive,inactive,–,–
COc1cc2c(cc1NC(=O)C(C)Oc1ccc(Cl)cc1Cl)oc1ccccc12 (stereo unspecified),inactive,inactive,inactive,inactive,–,–
Cc1ccc(NC(=O)N2CC3CCCN3c3ccccc32)cc1Cl (stereo unspecified),inactive,inactive,inactive,inactive,–,–
OCCCCC#Cc1c(-c2ccsc2)sc2ccccc12,inactive,inactive,inactive,inactive,–,–
COc1cc(NC(=O)CCNC(=O)Cn2ccc3ccccc3c2=O)cc(OC)c1OC,inactive,inactive,inactive,inactive,–,–
COc1ccc(-n2c(O)c(/C=N/NS(=O)(=O)c3cc(C)ccc3C)c3ccccc3c2=O)cc1OC,inactive,inactive,33.8 µM (active),inactive,–,–
Cc1cc(Br)cc(C=Nc2ccc(N3CCOCC3)cc2)c1O,inactive,inactive,inactive,inactive,–,–
COc1ccc(CCNC(=O)CCCn2c(SCC(N)=O)nc3cc4c(cc3c2=O)OCO4)cc1OC,inactive,inactive,–,inactive,inactive [at 12.7 µM],–
COCc1ccccc1C1=CC(=O)C[C@H](c2ccc(F)cc2)C1,inactive,inactive,inactive,inactive,–,–
O=C1CCC(C(=O)Nc2ccccc2N2CCCC2)=NN1,inactive,inactive,inactive,inactive,–,–
Nc1ncnc2c1nc(Sc1ccc(Cl)cc1)n2[C@@H]1O[C@@H]2COP(=O)(O)O[C@H]2[C@H]1O,0.213 µM (active),0.355 µM (active),0.675 µM (active),inactive,–,–
CCOc1cc(CNc2ccc(O)cc2)ccc1OCc1ccc(Cl)cc1,84.9 µM (active),inactive,inactive,inactive,–,–
O=C(c1ccccc1Br)N(Cc1ccco1)Cc1ccco1,inactive,inactive,inactive,inactive,–,inactive
CC(C)COc1ccc(C(=O)Nc2cc(-c3ccccc3)no2)cc1,inactive,inactive,inactive,inactive,–,inactive
CCN(CC)CCOC(=O)c1ccc(NC(=O)c2nn(-c3ccc(C)cc3)c(=O)c3c2c2ccccc2n3C)cc1,42.6 µM (active),inactive,–,inactive,inactive [at 12.7 µM],inactive
COC(=O)c1c(NC(=O)c2ccc(S(=O)(=O)N3CCCCC3C)cc2)sc2c1CCN(C(C)C)C2 (stereo unspecified),inactive,112 µM (active),inactive,inactive,–,79.4 µM (active)
CCOC(=O)c1cc2c(=O)n3ccccc3nc2n(C(C)C)c1=NC(=O)c1cc2ccccc2o1,75.7 µM (active),inactive,inactive,inactive,–,inactive
CCOC(=O)Nc1ccccc1C(=O)Nc1cc(C)cc(C)c1,inactive,inactive,inactive,inactive,–,0.631 µM (active)
CCCc1nn2c(=O)cc(COC(=O)c3ccc(NC(=O)COc4ccccc4F)cc3)nc2s1,inactive,inactive,inactive,inactive,–,inactive
Cc1ccc(-n2nc3c(=O)n(CCCC(=O)NCc4ccc(F)cc4)nc(C)c3c2C)cc1,inactive,inactive,–,inactive,inactive [at 12.7 µM],inactive
CCC(=O)N1CCc2cc(CNC(=O)c3ccccc3C)ccc21,inactive,inactive,inactive,inactive,–,inactive
Cc1nnc(N2CCC(C(=O)NC3CCCCC3)CC2)c2nn(-c3ccccc3)c(C)c12,inactive,inactive,inactive,inactive,–,inactive
COc1ccc2c(Cl)c(C(=O)N/N=C3\CCCC(=O)C3)sc2c1,inactive,inactive,30.1 µM (active),inactive,–,39.8 µM (active)
CCN(CC(=O)NCc1cccs1)C(=O)c1ccc(S(=O)(=O)Nc2ccccc2)cc1,inactive,inactive,inactive,inactive,–,inactive
COc1ccc(N=Nc2nc3ccc(Br)cc3n2C)cc1,inactive,inactive,inactive,inactive,–,50.1 µM (active)
Cc1ccc2nc(SCC(=O)c3c(N)n(C4CC4)c(=O)[nH]c3=O)[nH]c2c1,inactive,inactive,inactive,inactive,–,inactive
CCn1nc(C)c(C(=O)Nc2cc(Oc3ccc(Cl)cc3)cc([N+](=O)[O-])c2)c1C,inactive,inactive,inactive,inactive,–,inactive

# From PubChem BioAssay (NCATS)
